The nature of assay [1]: qHTS profiling for inhibitors of Plasmodium falciparum (DD2) proliferation (AID 743323; call rule not given here). As to conditions: lower = more inhibition; at 28.7 µM (top of the series). The gist of the method:
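Parasite proliferation measured via DNA-dye fluorescence, as uninfected erythrocytes lack DNA. Cultures at 0.3% parasitemia and 2.5% hematocrit incubated 72 h with compound; signal scaled between vehicle and 0.29 uM artemisinin wells.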

The nature of assay [2]: qHTS profiling for inhibitors of Plasmodium falciparum (HB3) proliferation (AID 743324).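 Further: 100% = DMSO vehicle wells and 0% = artemisinin-treated control wells.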 As to conditions: Plasmodium falciparum HB3 blood-stage proliferation; at 28.7 µM (top of the series). An outline of the steps: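 P. falciparum HB3 grown in erythrocytes (0.3% parasitemia, 2.5% hematocrit final) with compound for 72 h at 37 C, 5% CO2. Parasite DNA detected by SYBR Green after saponin/triton lysis overnight; normalized to 0.29 uM artemisinin and DMSO.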

Assay [3] is described as follows: qHTS for Inhibitors of the vitamin D receptor (VDR): Hit Validation using a Texas Red Assay (AID 602201). Further: potency means the concentration at half of the fitted maximal effect. The note with it: VDR coregulator binding, Texas Red fluorescence polarization; agonist-bound VDR ligand-binding domain. An outline of the steps: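 Fluorescence polarization with 1.5 uM VDR-LBD, LG19078 and 7 nM Texas Red (final). After 2 hours at ambient temperature, read at Ex 595 nm/Em 615 nm.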

Assay [4] in a line: qHTS profiling of the MIPE4 collection as inhibitors of Plasmodium falciparum (DD2) proliferation (AID 743345; call rule not given here). The note with it: P. falciparum Dd2 in erythrocytes, SYBR Green DNA, 72 h; at 28.5 µM (top of the series). An outline of the steps: (§1)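 Erythrocytes infected with P. falciparum (0.3% parasitemia, 2.5% hematocrit) incubated with compounds 72 h at 37 C, 5% CO2. Lysis with saponin/Triton buffer containing SYBR Green I, overnight at room temperature in the dark; DNA fluorescence (485/535 nm) normalised to 0.29 uM artemisinin and DMSO.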

The nature of assay [5]: qHTS profiling of the MIPE4 collection as inhibitors of Plasmodium falciparum (HB3) proliferation (AID 743347; call rule not given here;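 further: plate controls were DMSO vehicle wells for no effect and artemisinin wells for full effect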). As to conditions: P. falciparum HB3 in erythrocytes, SYBR Green DNA, 72 h; at 28.5 µM (top of the series). An outline of the steps: as §1
For assay [6], the target named is Pyruvate kinase (Leishmania mexicana) (UniProt Q27686). Kind of assay: qHTS Validation Assay for Activators of Leishmania Mexicana Pyruvate Kinase (AID 959). The gist of the method:
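An endpoint luciferase assay: 0.2 nM LmPYK E451W turns over 0.5 mM PEP with 0.1 mM ADP for 1 h at room temperature, pH 7.2, before PKLight addition. Values are normalized to DMSO-only wells.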

In assay [7] the target is Tyrosyl-DNA phosphodiesterase 1 (Homo sapiens) (UniProt Q9NUW8). Kind of assay: Confirmation Assay for Inhibitors of Tyrosyl-DNA Phosphodiesterase (TDP1) (AID 489007). Further: potency means the concentration at half of the fitted maximal effect; nearly all actives have a fitted effect of over 40% in size. The note with it: recombinant human TDP1 enzymatic activity, dose-response. An outline of the steps:
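Confirmation of primary-screen follow-ups in a qHTS format. Substrate cleavage by Tdp1 (1 nM) of a 3'-phosphotyrosine-FITC, 5'-biotin oligo (15 nM) was monitored as decreased AlphaScreen signal after a 5 min room-temperature reaction.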

The target of assay [8] is Lysosomal acid glucosylceramidase (Homo sapiens) (UniProt P04062). Put plainly: Glucocerebrosidase-p2 (AID 348; in the data active means potency below about 10 µM; further: potency means the concentration at half of the fitted maximal effect). The note with it: purified GBA, blue fluorogenic substrate, 40 min. The gist of the method: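 Compounds titrated from 0.6 nM upwards against 0.2 nM enzyme in pH 5.9 citric acid/KH2PO4, taurocholate, tween-20; blue fluorogenic substrate 80 uM, 40 min room temperature, stopped and read Ex 365/Em 440 for AC50.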

Assay [9] concerns the target Rap guanine nucleotide exchange factor 3 (Homo sapiens) (UniProt O95398). Put plainly: Confirmatory qHTS for antagonist of cAMP-regulated guanine nucleotide exchange factor 3 (EPAC1) (AID 1645880).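 Further: plate controls were DMSO only for no effect and full effect of the ATA control for full effect; nearly all actives have a fitted effect of over 55% in size.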 The gist of the method:
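Nucleotide exchange uses 100 nM EPAC1, 250 nM RAP1B-BODIPY-GDP and 50 uM GDP, with compounds in a concentration-titration series. After 5 min at room temperature, fluorescence (480 nm ex/540 nm em) is read every 5 min for 30 min. Data are normalized to control ATA and DMSO.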

Assay [10] has as its target Rap guanine nucleotide exchange factor 4 (Homo sapiens) (UniProt Q8WZA2). Kind of assay: Confirmatory qHTS for antagonist of cAMP-regulated guanine nucleotide exchange factor 4 (EPAC2) (AID 1645885). Further: on the % scale 0 is the no-effect control and ±100 the full control effect; nearly all actives have a fitted effect of over 25% in size.
Assay [11] has as its target Cytochrome P450 2C9 (Homo sapiens) (UniProt P11712). Put plainly: Cytochrome P450 family 2 subfamily C member 9 (CYP2C9) small molecule antagonists: luciferase biochemical (cell-free) qHTS assay (AID 1645842; active means well fitted curve in the direction sought with a large enough effect in the repeat runs; an effect the other way counts as inactive or inconclusive; further: on the % scale 0 is the no-effect control and ±100 the full control effect; nearly all actives have a fitted effect of over 55% in size). The gist of the method:
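Luminescence, after 20 min with luciferin detection reagent, reflected CYP2C9 turnover during a 1 h NADPH-driven reaction at 37C. Enzyme-substrate mix contained 0.4% bovine serum albumin and was preincubated with compound 10 min at room temperature.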

Assay [12] addresses N-terminal Xaa-Pro-Lys N-methyltransferase 1 (Homo sapiens) (UniProt Q9BV86). Put plainly: Confirmatory qHTS for Inhibitors of N-terminal methyltransferase 1 (NTMT1): MTaseGlo Assay (AID 1645874).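 Further: luminescence from SAH made as NTMT1 methylates SPKRIA peptide using SAM; 0% = DMSO control and -100% = no-enzyme control; nearly all actives have a fitted effect of over 65% in size.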 The gist of the method: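 Compounds are incubated with 125 nM NTMT1 and 100 uM SAM for 15 min before the SPKRIA peptide (1 uM) starts a 30 min room-temperature methylation. SAH is measured by coupled luciferase luminescence and curves fitted to a Hill equation.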

The nature of assay [13]: Primary qHTS for inhibitors of nuclear receptor binding SET domain protein 2 (NSD2) in an isogenic RCH-ACV NSD2 p.E1099K mutant (9B) (AID 1645876). Further: potency means the concentration at half of the fitted maximal effect; nearly all actives have a fitted effect of over 70% in size.
Assay [14] in a line: Primary qHTS for inhibitors of nuclear receptor binding SET domain protein 2 (NSD2) in an RCH-ACV wild type WT cells (2C) (AID 1645877). Further: potency means the concentration at half of the fitted maximal effect; nearly all actives have a fitted effect of over 70% in size.
The target in assay [15] is Glutathione peroxidase 1 (Homo sapiens) (UniProt P07203). Kind of assay: Primary qHTS Assay for Inhibitors of Recombinant Selenoprotein Glutathione Peroxidase 1 (GPX1) (AID 1845191). Further: on the % scale 0 is the no-effect control and ±100 the full control effect; nearly all actives have a fitted effect of over 65% in size. The gist of the method: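 GR-coupled assay: compounds preincubated 30 min at room temperature with GPX1, then reaction started with CHP; final 10 nM GPX1, 1 mM GSH, 0.5 mM CHP, 0.5 mM NADPH, 100 nM GR, 0.01% BSA, pH 7.5 Tris buffer. NADPH fluorescence (340/450 nm) read at 0 and 15 min.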

Assay [16] addresses Phospholipid hydroperoxide glutathione peroxidase GPX4 (Homo sapiens) (UniProt P36969). Kind of assay: Primary qHTS Assay for Inhibitors of Recombinant Selenoprotein Glutathione Peroxidase 4 (GPX4) (AID 1845192). Further: on the % scale 0 is the no-effect control and ±100 the full control effect; nearly all actives have a fitted effect of over 65% in size. As to conditions: outcome: dose series up to 50 µM unless noted. The gist of the method:
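GR-coupled assay: recombinant GPX4 preincubated 30 min with compound at room temperature; final 200 nM GPX4, 1 mM GSH, 0.5 mM cumene hydroperoxide, 0.5 mM NADPH, 100 nM GR, 0.01% BSA, pH 7.5 Tris. NADPH fluorescence (340/450 nm) read at 0 and 15 min.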

For assay [17], the target named is Cytochrome P450 3A4 (Homo sapiens) (UniProt P08684). Put plainly: Cytochrome P450 family 3 subfamily A member 4 (CYP3A4) small molecule antagonists: luciferase qHTS assay (AID 1645841; active means well fitted curve in the direction sought with a large enough effect in the repeat runs; an effect the other way counts as inactive or inconclusive; further: nearly all actives have a fitted effect of over 45% in size). The gist of the method: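 P450-Glo CYP3A4 enzyme with proluciferin substrate preincubated 10 min with compound at room temperature, then NADPH regeneration 1 h. Luciferin detection reagent added for 20 min; luminescence recorded. Ketoconazole positive control.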

Structures are written as SMILES. Inconclusive results are not listed. Active and inactive are the calls of the source. Unless noted, the call rests on the fitted dose curve; in most records, active means well fitted curve in the direction sought with a large enough effect; inconclusive means small, poorly fitted or top-dose-only effect, or another doubt; inactive means no such curve, though single readings can be large; an effect the other way counts as inactive or inconclusive.

Tyrosyl-DNA phosphodiesterase 1 (Homo sapiens), sequence (Q9NUW8 whole entry, looked up): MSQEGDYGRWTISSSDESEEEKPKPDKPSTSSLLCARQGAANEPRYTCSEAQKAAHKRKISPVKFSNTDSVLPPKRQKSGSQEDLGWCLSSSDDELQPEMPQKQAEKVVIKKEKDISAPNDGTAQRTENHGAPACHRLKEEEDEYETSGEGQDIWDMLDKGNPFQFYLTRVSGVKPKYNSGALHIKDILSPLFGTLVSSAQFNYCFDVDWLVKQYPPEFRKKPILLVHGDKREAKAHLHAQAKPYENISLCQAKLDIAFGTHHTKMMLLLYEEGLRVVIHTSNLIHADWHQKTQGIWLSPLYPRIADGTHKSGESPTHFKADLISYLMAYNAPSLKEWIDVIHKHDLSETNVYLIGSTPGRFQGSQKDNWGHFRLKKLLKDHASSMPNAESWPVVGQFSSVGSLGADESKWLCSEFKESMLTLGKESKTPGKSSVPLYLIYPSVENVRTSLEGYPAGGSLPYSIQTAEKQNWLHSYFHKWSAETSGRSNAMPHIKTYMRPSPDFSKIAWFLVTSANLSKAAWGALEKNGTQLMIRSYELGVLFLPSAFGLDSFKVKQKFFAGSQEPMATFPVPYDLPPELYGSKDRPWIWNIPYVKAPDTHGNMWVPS
Cytochrome P450 2C9 (Homo sapiens), sequence (P11712 whole entry, looked up): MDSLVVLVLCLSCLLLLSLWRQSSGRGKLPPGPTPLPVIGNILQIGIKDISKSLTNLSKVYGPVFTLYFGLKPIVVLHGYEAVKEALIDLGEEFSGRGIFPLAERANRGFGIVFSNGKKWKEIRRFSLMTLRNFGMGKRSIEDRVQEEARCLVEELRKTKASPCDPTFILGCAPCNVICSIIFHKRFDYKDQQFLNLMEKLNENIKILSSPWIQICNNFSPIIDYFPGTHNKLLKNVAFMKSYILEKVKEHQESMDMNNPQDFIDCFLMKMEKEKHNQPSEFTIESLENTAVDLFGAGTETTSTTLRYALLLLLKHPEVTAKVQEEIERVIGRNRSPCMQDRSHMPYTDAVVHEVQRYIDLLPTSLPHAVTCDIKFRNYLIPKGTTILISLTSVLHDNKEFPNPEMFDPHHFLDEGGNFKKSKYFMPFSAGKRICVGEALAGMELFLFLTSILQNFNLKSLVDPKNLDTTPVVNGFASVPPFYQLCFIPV
Glutathione peroxidase 1 (Homo sapiens), sequence (P07203 whole entry, looked up): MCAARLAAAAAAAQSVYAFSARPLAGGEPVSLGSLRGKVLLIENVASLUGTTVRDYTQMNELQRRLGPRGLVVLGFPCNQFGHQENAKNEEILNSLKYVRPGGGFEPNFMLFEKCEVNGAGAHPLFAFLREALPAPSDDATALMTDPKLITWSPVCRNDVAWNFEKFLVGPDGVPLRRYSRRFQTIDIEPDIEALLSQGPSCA
Lysosomal acid glucosylceramidase (Homo sapiens), sequence (P04062 whole entry, looked up): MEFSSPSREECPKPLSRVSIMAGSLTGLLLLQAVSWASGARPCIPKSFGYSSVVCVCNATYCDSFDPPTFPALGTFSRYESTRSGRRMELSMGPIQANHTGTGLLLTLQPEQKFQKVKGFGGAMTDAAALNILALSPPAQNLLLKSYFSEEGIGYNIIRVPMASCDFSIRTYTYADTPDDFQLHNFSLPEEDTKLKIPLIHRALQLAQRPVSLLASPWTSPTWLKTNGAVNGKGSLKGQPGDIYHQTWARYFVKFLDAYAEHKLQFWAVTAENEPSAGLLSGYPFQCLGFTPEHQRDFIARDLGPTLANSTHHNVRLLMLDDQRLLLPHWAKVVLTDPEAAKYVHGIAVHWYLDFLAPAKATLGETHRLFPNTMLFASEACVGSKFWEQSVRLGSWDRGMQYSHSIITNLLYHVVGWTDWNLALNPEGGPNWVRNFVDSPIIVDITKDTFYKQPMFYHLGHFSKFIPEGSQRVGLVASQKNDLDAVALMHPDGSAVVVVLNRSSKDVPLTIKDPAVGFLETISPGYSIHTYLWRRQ
Cytochrome P450 3A4 (Homo sapiens), sequence (P08684 whole entry, looked up): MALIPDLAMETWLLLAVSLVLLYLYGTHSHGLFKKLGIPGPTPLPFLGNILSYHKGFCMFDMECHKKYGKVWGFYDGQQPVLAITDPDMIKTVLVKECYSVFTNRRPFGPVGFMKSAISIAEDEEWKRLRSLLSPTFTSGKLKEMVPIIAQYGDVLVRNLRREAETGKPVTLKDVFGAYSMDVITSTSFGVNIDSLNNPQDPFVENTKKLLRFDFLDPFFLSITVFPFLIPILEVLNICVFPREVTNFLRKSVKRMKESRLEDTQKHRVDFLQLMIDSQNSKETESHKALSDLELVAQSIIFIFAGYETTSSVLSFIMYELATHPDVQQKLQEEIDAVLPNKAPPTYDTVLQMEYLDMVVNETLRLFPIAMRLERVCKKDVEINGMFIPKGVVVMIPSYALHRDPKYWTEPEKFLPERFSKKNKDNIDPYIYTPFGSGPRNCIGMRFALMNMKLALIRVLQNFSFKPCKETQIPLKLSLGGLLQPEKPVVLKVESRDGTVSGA
Pyruvate kinase (Leishmania mexicana), sequence (Q27686 2-499 E452W): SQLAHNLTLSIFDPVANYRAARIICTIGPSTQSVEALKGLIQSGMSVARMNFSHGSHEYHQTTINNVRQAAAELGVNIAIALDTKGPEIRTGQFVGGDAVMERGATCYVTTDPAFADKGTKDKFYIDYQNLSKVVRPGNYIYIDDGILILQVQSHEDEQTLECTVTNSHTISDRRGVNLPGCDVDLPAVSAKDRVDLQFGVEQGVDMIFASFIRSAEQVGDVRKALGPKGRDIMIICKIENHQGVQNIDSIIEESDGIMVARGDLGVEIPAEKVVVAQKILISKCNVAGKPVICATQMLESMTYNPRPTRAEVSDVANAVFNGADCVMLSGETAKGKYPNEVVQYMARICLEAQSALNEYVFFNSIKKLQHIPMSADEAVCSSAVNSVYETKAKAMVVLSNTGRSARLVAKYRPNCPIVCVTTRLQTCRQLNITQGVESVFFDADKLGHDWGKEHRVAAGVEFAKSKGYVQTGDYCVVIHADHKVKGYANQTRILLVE
Phospholipid hydroperoxide glutathione peroxidase GPX4 (Homo sapiens), sequence (P36969 whole entry, looked up): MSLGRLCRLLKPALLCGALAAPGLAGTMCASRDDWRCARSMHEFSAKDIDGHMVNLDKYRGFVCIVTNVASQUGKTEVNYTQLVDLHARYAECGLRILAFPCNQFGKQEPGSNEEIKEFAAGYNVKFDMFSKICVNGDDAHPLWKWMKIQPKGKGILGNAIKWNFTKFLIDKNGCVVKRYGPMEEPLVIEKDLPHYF
N-terminal Xaa-Pro-Lys N-methyltransferase 1 (Homo sapiens), sequence (Q9BV86 whole entry, looked up): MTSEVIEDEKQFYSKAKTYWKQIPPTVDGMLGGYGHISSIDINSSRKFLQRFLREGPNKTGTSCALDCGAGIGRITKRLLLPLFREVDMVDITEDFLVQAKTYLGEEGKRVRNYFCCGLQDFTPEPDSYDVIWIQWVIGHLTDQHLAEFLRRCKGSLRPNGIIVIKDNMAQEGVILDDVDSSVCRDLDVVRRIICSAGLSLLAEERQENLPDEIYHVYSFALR
Rap guanine nucleotide exchange factor 4 (Homo sapiens), sequence (Q8WZA2 whole entry, looked up): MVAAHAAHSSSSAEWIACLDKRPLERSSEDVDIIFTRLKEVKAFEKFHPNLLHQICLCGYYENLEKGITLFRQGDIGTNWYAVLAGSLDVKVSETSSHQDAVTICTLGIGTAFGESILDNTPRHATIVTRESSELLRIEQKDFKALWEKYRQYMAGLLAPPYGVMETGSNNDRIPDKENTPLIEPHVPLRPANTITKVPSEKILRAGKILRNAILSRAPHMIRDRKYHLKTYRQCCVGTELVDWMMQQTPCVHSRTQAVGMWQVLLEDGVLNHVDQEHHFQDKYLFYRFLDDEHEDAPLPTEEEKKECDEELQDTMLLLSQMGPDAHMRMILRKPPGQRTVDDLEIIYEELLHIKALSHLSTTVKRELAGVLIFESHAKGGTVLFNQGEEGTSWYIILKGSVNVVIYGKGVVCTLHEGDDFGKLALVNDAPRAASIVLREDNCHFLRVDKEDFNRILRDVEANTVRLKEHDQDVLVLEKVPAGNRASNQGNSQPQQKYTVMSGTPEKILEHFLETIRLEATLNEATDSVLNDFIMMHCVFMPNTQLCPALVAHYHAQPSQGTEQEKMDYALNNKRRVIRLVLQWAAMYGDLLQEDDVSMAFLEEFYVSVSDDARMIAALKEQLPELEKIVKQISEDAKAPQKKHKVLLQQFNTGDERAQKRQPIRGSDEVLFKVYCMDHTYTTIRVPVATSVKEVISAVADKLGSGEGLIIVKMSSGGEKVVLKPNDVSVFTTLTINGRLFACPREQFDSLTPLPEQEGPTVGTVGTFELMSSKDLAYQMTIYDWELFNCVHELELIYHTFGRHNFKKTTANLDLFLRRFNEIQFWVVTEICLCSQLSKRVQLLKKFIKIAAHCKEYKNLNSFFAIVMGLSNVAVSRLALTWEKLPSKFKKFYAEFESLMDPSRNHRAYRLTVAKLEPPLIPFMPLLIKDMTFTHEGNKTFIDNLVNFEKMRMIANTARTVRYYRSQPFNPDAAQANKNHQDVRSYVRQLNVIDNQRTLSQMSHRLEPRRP

In turn, `OC[C@H]1OC([S-])[C@H](O)[C@@H](O)[C@H]1O.[Au+]` (some centres not stated) registered an activity, percent of control in assay [1] of 98.2%. The molecule also came in with a remaining proliferation (% of control), lower = more inhibition in assay [2] of 78.1%.

Take `O=C1c2ccccc2CCC1CNCCc1ccc(O)cc1` (configuration not stated): in assay [3], the Potency is 28.2 µM (active).

On to `C[C@H](CCC(=O)O)[C@H]1CCC2C3CC[C@@H]4C[C@H](O)CC[C@]4(C)C3CC[C@@]21C` (some centres not stated), for which the parasite growth remaining, % of DMSO control (lower = more inhibition) in assay [4] was found to be 97.2%. In [5], the growth, % of control was 98.2%.

Take `N[C@]1(C(=O)O)CCc2cc(C(=O)O)ccc21`: the Potency in assay [6] is 15.8 µM (active).

With `Cc1nc(N=Nc2cc(S(=O)(=O)O)ccc2S(=O)(=O)O)c(COP(=O)(O)O)c(C=O)c1O`, the Potency in [7] is 1 µM (active).

Consider `NCCC[C@@H](N)C(=O)O`, for which the Potency in assay [8] was > 11.4 µM (inactive).

On to `CN1[C@@H]2CC(OC(=O)[C@H](CO)c3ccccc3)C[C@@H]1[C@H]1O[C@H]12` (some centres not stated), for which the Potency entry in assay [9] and in assay [10] was “inactive” throughout.

Consider `CN(CC[C@@H](Oc1ccc(-c2ccccc2)cc1)c1ccc(F)cc1)CC(=O)O`, for which the Potency entry in assay [11] was “inactive”.

In the case of `CC(=O)C1CCC2C3CCC4=CC(=O)CCC4(C)C3CCC12C` (configuration not stated), the Potency entry in [12], in [15] and in [16] was “inactive” each time. In addition, the Potency was 20.9 µM (active) in assay [13] and 18.6 µM (active) in assay [14].

Take `CC(C)c1cccc(O)c(=O)c1`: the result in assay [17] was inactive.

For the origin of these results see PubChem BioAssay (NCATS).
